{
  "source": "PubChem BioAssay AID1851",
  "about": "(National Center for Advancing Translational Sciences (NCATS), 2009)",
  "note": "Values joined by “and” are separate entries in the source; they are usually repeats but may differ in a detail not shown here. Equal entries are not always repeated. About 2,600 (16%) of roughly 16,000 compounds were called active. Not shown: some 20% with an inconclusive outcome. The list is a sample of the results. Values without a mark were called inactive. Calls come from the whole dose curve; as a rule, active = well fitted curve in the direction sought with a large enough effect; inconclusive = small, poorly fitted or top-dose-only effect, or effect the other way; inactive = no such curve, though single readings can be large or run the other way. % is set by controls: 0 for no effect and ±100 for the full control effect.",
  "data": [
    {"molecular_target": "Cytochrome P450 2D6 (Homo sapiens) (UniProt P10635)", "sequence (P10635 whole entry, looked up)": "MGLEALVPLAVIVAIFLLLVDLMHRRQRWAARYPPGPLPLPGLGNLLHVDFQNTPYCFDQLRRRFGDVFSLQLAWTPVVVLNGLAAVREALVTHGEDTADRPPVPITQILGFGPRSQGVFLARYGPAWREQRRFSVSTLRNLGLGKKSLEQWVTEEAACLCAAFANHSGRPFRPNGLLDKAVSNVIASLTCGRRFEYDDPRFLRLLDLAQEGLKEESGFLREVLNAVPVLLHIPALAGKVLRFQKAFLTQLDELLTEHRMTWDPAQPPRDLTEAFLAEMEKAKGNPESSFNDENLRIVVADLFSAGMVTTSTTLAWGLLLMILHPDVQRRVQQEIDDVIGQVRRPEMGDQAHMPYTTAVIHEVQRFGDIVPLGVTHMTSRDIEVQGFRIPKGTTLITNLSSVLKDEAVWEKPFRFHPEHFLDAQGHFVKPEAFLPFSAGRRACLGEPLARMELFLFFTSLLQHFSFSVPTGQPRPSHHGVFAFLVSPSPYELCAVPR", "assay": "Cytochrome panel assay with activity outcomes", "conditions": "recombinant CYP, pro-luciferin dealkylation, luminescence, p450-cyp2d6; series mostly up to 57.1 µM; activity, negative = inhibition: at the top concentration", "values": [
      {"smiles": "C[C@@H](c1ccccc1)N1C(=O)[C@H]2[C@@H]3[C@H](O)[C@H](O)CC(=O)[C@H]3CC[C@H]2C1=O", "activity, negative = inhibition": "12.3% [at 11.4 µM] and 1.84% [at 11.4 µM]"},
      {"smiles": "COc1ccc(C(=O)N/N=C(\\C)Cn2nc([N+](=O)[O-])cc2C)cc1", "activity, negative = inhibition": "-23.1%"},
      {"smiles": "CCO[P@]1(=O)OC[C@@H]2O[C@H](n3cnc4c(N)ncnc43)[C@H](O)[C@@H]2O1", "activity, negative = inhibition": "4.83% [at 11.4 µM]"},
      {"smiles": "COC(=O)[C@@]1(Cc2ccc(OC)cc2)[C@H]2c3cc(C(=O)N(C)C)[nH]c3C[C@H]2CN1C(=O)c1ccccc1", "activity, negative = inhibition": "-14.8%"},
      {"smiles": "COc1cnc(-c2ccccn2)nc1Sc1c(Cl)cccc1Cl", "activity, negative = inhibition": "-25%"},
      {"smiles": "Brc1ccc(-c2csc(N3CCC(c4ccccc4)C3)n2)cc1", "note": "(stereo not drawn)", "activity, negative = inhibition": "-13.3%"},
      {"smiles": "FC(F)(F)c1ccccc1-c1cncnc1NCc1cccs1", "AC50": "15.8 µM (active)"},
      {"smiles": "C[C@@H](Cc1cccc(C(F)(F)F)c1)NCCOC(=O)c1ccccc1", "AC50": "0.0158 µM (active)"},
      {"smiles": "COCCNC(=O)/C(C#N)=C/c1ccc(-c2ccc(OC)cc2[N+](=O)[O-])o1", "activity, negative = inhibition": "17.4%"},
      {"smiles": "Cc1ccc(S(=O)(=O)Oc2cc(S(=O)(=O)O)cc3cc(S(=O)(=O)O)cc(N)c23)cc1", "activity, negative = inhibition": "8.03% [at 11.4 µM]"},
      {"smiles": "COc1cccc(Cn2c(=O)c(CCc3ccccc3)nc3cncnc32)c1", "activity, negative = inhibition": "-6.45%"},
      {"smiles": "Cn1cc(-c2nc3cncnc3n(-c3ccccc3)c2=O)c2ccccc21", "activity, negative = inhibition": "-7.45%"},
      {"smiles": "O=C(O)c1cc2c(o1)CCC/C2=N\\O", "activity, negative = inhibition": "9.97%"},
      {"smiles": "CCCS(=O)(=O)N1CCCC(C(=O)N2CCN(c3ccccc3)CC2)C1", "note": "(stereo not drawn)", "activity, negative = inhibition": "-9.13%"},
      {"smiles": "Cc1cc(C)c(C#N)c(SCC(=O)C(C)(C)C)n1", "activity, negative = inhibition": "-2.76%"},
      {"smiles": "CN(/C=C/C(=O)C(F)(F)F)Cc1ccccc1", "activity, negative = inhibition": "0.82%"},
      {"smiles": "Nc1nc(Sc2ccc([N+](=O)[O-])c3nonc23)c2[nH]cnc2n1", "activity, negative = inhibition": "3.81% [at 11.4 µM]"},
      {"smiles": "O=C(Nc1cc2ccccc2oc1=O)C1CCCCC1", "activity, negative = inhibition": "-12.9%"},
      {"smiles": "Cc1cc(C)nc(NS(=O)(=O)c2ccc(N)cc2)n1", "activity, negative = inhibition": "-0.0096% [at 25.6 µM]"},
      {"smiles": "Cc1ccc(OCC(=O)Nc2ccc(S(=O)(=O)Nc3onc(C)c3C)cc2)cc1", "activity, negative = inhibition": "-9.39%"},
      {"smiles": "O=C(Oc1ccc2ccccc2c1Br)N1CCCCCC1", "activity, negative = inhibition": "-20.5%"},
      {"smiles": "O=C(NCC1CCCO1)c1ccc(CS(=O)(=O)Cc2ccc(F)cc2)o1", "note": "(stereo not drawn)", "activity, negative = inhibition": "-4.74%"},
      {"smiles": "O=C(N/N=C/c1ccco1)/C(=C/c1cccc([N+](=O)[O-])c1)NC(=O)c1ccccc1", "activity, negative = inhibition": "-15.4%"},
      {"smiles": "COC(=O)[C@@]1(Cc2ccc(F)cc2)[C@H]2c3cc(C(=O)N4CCCC4)n(Cc4cccc5ccccc45)c3C[C@H]2CN1C(=O)c1ccccc1", "activity, negative = inhibition": "-0.395%"},
      {"smiles": "O=C(c1ccc(S(=O)(=O)N2CCCCCC2)cc1)N1CCC(CN2C(=O)c3cccc4cccc(c34)C2=O)CC1", "activity, negative = inhibition": "-9.01%"},
      {"smiles": "C=CCN=C1CC(C)(C)CC(=O)/C1=C(\\O)c1ccccc1", "activity, negative = inhibition": "18.3%"},
      {"smiles": "Cn1c(=O)c(-c2cccc(C#N)c2)nc2cnc(Oc3ccccc3)nc21", "activity, negative = inhibition": "-1.53%"},
      {"smiles": "Cc1cccc2c(SCC(=O)NCC3CCCO3)nc(-c3ccc(F)cc3)nc12", "note": "(stereo not drawn)", "activity, negative = inhibition": "-24.8%"},
      {"smiles": "O=C(NCc1ccc(Cl)cc1)c1ccc(Cl)cc1[N+](=O)[O-]", "activity, negative = inhibition": "-15.3%"},
      {"smiles": "Cc1cccc(C)c1NC(=O)c1cc2c(=O)c3ccccc3oc2nc1C(F)(F)F", "activity, negative = inhibition": "27.2%"},
      {"smiles": "O=C(CCOc1ccccc1)Nc1ccccc1", "activity, negative = inhibition": "21.3%"},
      {"smiles": "COc1ccc(CN2CN=C(Nc3nc4ccccc4s3)NC2)cc1", "AC50": "7.94 µM (active)"},
      {"smiles": "O=S(=O)(c1ccccc1)c1cnc(-c2cccnc2)nc1-c1ccc(Cl)cc1Cl", "activity, negative = inhibition": "-28%"},
      {"smiles": "C[C@@H]1CC[C@H]2C(=O)N3[C@@H](CC[C@@H](C)[C@@H]3c3ccc(Br)cc3)C(=O)N2[C@@H]1c1ccc(Br)cc1", "activity, negative = inhibition": "-14.2% [at 11.4 µM]"},
      {"smiles": "Cc1cccc(C)c1NC(=O)CN1CCN(CCCC(c2ccc(F)cc2)c2ccc(F)cc2)CC1", "AC50": "5.01 µM (active)"},
      {"smiles": "CCc1cc2c(=O)n(-c3ccccc3)c(=S)[nH]c2s1", "activity, negative = inhibition": "-4.86%"},
      {"smiles": "COC(=O)[C@]1(C)CCC(c2ccc(C)cc2)=C(CC(=O)O)C1", "activity, negative = inhibition": "13.4% [at 11.4 µM]"},
      {"smiles": "O=C(N/N=C1/C[C@@H](O)[C@@H](O)[C@@H]2[C@@H]3C(=O)N(Cc4ccccc4)C(=O)[C@H]3CC[C@@H]12)OCc1ccccc1", "activity, negative = inhibition": "9.46% [at 11.4 µM]"},
      {"smiles": "CCc1nnc(NC(=O)c2cc(-c3ccccc3)nn2-c2ccccc2)s1", "activity, negative = inhibition": "-15.9%"},
      {"smiles": "O=S(=O)(N/N=C\\c1cccn1-c1ccccc1)c1ccc2ccccc2c1", "AC50": "5.01 µM (active)"},
      {"smiles": "C=CC[C@@H]1C=C[C@@H](O/N=C\\[C@@H](OC)[C@H](C)/C=C\\CC(=O)OC)[C@@H](CO)O1", "activity, negative = inhibition": "4.18% [at 11.4 µM]"},
      {"smiles": "c1cncc(CNc2ncncc2-c2ccc3c(c2)OCO3)c1", "AC50": "15.8 µM (active)"},
      {"smiles": "Cc1cc2ccc(OC(=O)c3ccc(N=C(N)N)cc3)cc2oc1=O", "activity, negative = inhibition": "-7.56% [at 11.4 µM]"},
      {"smiles": "COc1cccc(-c2cc(=O)c3ccccc3o2)c1N", "AC50": "7.94 µM (active)"},
      {"smiles": "CC(=O)NNC(=O)N1Cc2ccccc2Oc2ccc(Cl)cc21", "AC50": "6.31 µM (active)"},
      {"smiles": "CN(Cc1ccco1)c1nc(-c2ccc3c(c2)OCO3)nc2ccccc12", "AC50": "10 µM (active)"},
      {"smiles": "CC(=O)Nc1ccc2c(c1)OCCO2", "activity, negative = inhibition": "10.2%"},
      {"smiles": "CC1CN(C(=S)NC(=O)c2ccc([N+](=O)[O-])cc2)CC(C)O1", "note": "(stereo not drawn)", "activity, negative = inhibition": "-6%"},
      {"smiles": "O=S(=O)(c1ccccc1)N1CCC2(CCN(Cc3ccccc3)CC2)CC1", "activity, negative = inhibition": "-2.12%"},
      {"smiles": "COc1ccc(N=Cc2ccc(CNS(=O)(=O)c3ccc(Cl)cc3)o2)cc1", "activity, negative = inhibition": "15.2%"},
      {"smiles": "C=CCCC(=O)Nc1nc(C)c(-c2csc(Nc3ccc(Cl)cc3)n2)s1", "AC50": "17.8 µM (active)"},
      {"smiles": "Cc1ccc(-n2c(O)c(/C=N/n3cnnc3)c3ccccc3c2=O)cc1", "activity, negative = inhibition": "-15.6%"},
      {"smiles": "Cc1sc2nc(SCc3nc(-c4cccs4)no3)n(-c3ccccc3)c(=O)c2c1C", "activity, negative = inhibition": "17.3%"},
      {"smiles": "COc1ccc(Oc2nc(C)cc(C)c2S(C)(=O)=O)cc1", "activity, negative = inhibition": "-6.85%"},
      {"smiles": "Cc1ccc(SCCNC(=O)c2ccccc2)cc1", "activity, negative = inhibition": "-18.3%"},
      {"smiles": "COC(=O)[C@@]1(Cc2ccccc2)[C@H]2c3cc(C(=O)N4CCCC4)n(CC4CC4)c3C[C@H]2CN1C(=O)c1ccccc1", "activity, negative = inhibition": "-17.6%"},
      {"smiles": "O=C1C(=O)N(Cc2ccc(Cl)c(Cl)c2)c2ccccc21", "AC50": "3.98 µM (active)"},
      {"smiles": "CC(=O)NCCNc1cc(-c2ccccc2C)ncn1", "activity, negative = inhibition": "-9.8%"}
    ]}
  ]
}
